Screens (PubChem BioAssay)
Most compounds without a hit are left out; they make up all but 3.7% or so of the library.
BJeLR lethal = MLPCN primary cell-based screen for lethality selective to Ras in HRASV12 cells | BJeLR (HRASV12) viability, CellTiter-Glo ATP luminescence, 48 h | inhibition, % (test concentration not listed) | actives 0.17% (n = 300,000); in the data active means inhibition above about 50%; inconclusive means no clear call, values can overlap the other calls
BH1578 lux ind = inducers of Vibrio cholerae quorum light production without autoinducers, primary screen, BH1578 luxS cqsA deficient, single point | V. cholerae BH1578 lux reporter, luminescence, 6 h | activation, % at 18.7 µM | actives 0.16% (n = 350,000); in the data active means activation mostly above about 9.7%, no sharp cut-off; inconclusive means no clear call, values can overlap the other calls; inactive means mostly below about 3.7%
BoNT F protease = BoNT/F light chain protease inhibitors, primary screen, biochemical, flow cytometry, MLPCN library. Multiplex microsphere protease cleavage assay. inhibition, % at 10 µM. actives 0.22% (n = 360,000). AID 588497, 2011; in the data active means inhibition above about 35%, passing the limit was not always enough; inconclusive means no clear call, values can overlap the other calls; further: plate controls were buffer without enzyme for full effect and enzyme alone for no effect
BoNT A protease = BoNT/A light chain protease inhibitors, primary screen, biochemical, flow cytometry, MLPCN library. AID 588499, 2011. multiplex microsphere protease substrate cleavage. inhibition, % at 10 µM. actives 0.17% (n = 360,000); further: plate controls were buffer without enzyme for full effect and enzyme alone for no effect
Anthrax LF inh2 = Bacillus anthracis LF protease inhibitors, primary screen, biochemical, multiplex microsphere, MLPCN library | multiplex microsphere protease cleavage assay | inhibition, % at 10 µM | actives 0.12% (n = 360,000) | AID 588501, 2011; further: plate controls were buffer without enzyme for full effect and enzyme alone for no effect
Target sequence (P15917 whole entry, looked up): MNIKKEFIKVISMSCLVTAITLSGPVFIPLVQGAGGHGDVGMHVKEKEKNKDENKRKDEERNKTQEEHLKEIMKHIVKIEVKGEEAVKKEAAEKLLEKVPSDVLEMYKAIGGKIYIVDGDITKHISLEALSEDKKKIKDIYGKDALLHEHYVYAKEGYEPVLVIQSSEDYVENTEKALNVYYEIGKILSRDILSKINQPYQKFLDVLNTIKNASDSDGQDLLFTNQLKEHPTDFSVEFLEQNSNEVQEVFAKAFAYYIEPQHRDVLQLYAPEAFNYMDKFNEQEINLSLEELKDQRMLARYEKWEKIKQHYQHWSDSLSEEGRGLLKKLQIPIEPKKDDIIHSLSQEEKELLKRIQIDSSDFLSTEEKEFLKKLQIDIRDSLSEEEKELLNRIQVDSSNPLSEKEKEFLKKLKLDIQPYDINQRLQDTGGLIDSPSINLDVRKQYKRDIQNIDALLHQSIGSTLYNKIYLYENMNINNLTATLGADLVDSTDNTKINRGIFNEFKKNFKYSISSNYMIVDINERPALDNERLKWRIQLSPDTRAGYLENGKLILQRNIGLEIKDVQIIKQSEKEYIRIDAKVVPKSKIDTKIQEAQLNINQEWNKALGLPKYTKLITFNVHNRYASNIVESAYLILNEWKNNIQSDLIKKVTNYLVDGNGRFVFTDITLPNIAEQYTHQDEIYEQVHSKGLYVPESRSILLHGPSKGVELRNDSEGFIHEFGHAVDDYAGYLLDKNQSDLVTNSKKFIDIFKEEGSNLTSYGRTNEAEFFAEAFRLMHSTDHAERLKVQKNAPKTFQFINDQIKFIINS
Autofluor counter = compound fluorescence in toxin protease inhibitor counterscreen | actives 3.1% (n = 360,000) | fluorescence intensity (concentration not given with the values) | compound autofluorescence counterscreen, microsphere flow cytometry; hits give high values; in the data active means fluorescence intensity above about 16000; inconclusive means no clear call, values can overlap the other calls
* = called active by the depositor; i = inactive; ? = inconclusive; . = not tested or not shown. Unless noted, no stated cut-off is given here; in the data, active means inhibition above about 30%; inconclusive means no clear call, values can overlap the other calls; inactive means below that.

SMILES | BJeLR lethal | BH1578 lux ind | BoNT F protease | BoNT A protease | Anthrax LF inh2 | Autofluor counter
COc1ccc(C(=O)N2CCN(S(=O)(=O)c3ccc(Cl)cc3)CC2)cc1OC | 10 | -6 | 8 | 4 | 4 | 21574*
COCCNC(=O)c1ccc(Cn2c(=S)[nH]c3cc4c(cc3c2=O)OCO4)cc1 | 6 | i | -1 | 1 | 1 | 22929*
CCOC(=O)c1c(NC(=O)CSc2nc3ccccc3o2)sc(C)c1C | -11 | -2 | 5 | ? | -4 | 19163*
CCCCNC(=O)c1nc(C2CCN(S(=O)(=O)c3cccc(C(F)(F)F)c3)CC2)oc1-c1ccccc1 | . | . | 0 | 1 | -11 | 5723
CCCC#Cc1ccc2c(c1)O[C@H](CN(C)S(=O)(=O)c1cccc(OC)c1)[C@H](C)CN([C@H](C)CO)S2(=O)=O | . | 0 | 0 | 0 | -3 | 3817
Clc1ccccc1CN1CCN(c2ccccc2)CC1 | -3 | i | 7 | 1 | 2 | 5857
COc1cccc(CN2CCC(C(=O)N3CCN(c4ccccc4F)CC3)CC2)c1 | 4 | 0 | 6 | 0 | 0 | 2414
C[C@@H]1C[C@H]2OC(=O)C3(CO3)[C@H]2[C@H](O)[C@]2(C)C(=O)C3OC3[C@@H]12 (stereo not given in full) | 73* | . | . | . | . | .
Nc1nc(CCl)nc(Nc2cccc3ccccc23)n1 | 125* | -1 | . | . | . | .
Cn1c(=O)oc2cc(S(=O)(=O)NCCN3CCCCCC3)ccc21 | 1 | -1 | -13 | ? | -5 | 21921*
CCNC(=O)C1(C)CCCN(Cc2cccc3c(OC)cc(C(=O)OCC)cc23)C1 (stereo not given) | . | -1 | -3 | 0 | 0 | 3706
CCCCCc1nc2ccccc2c(=O)n1-c1ccc(Cl)cc1[N+](=O)[O-] | 0 | 1 | -6 | -3 | 0 | 23302*
Cc1c(C#N)c2n(c1C)CCCC(=O)N2 | . | i | 2 | 0 | 1 | 3764
COc1ccc(CCNC(=O)c2cc3cc(Cl)ccc3nc2N)cc1OC | . | . | -6 | 0 | 0 | 6317
OCc1ccccc1-c1ccc2nncn2c1 | . | i | -4 | 0 | -8 | 3620
COc1ccc(-c2noc(C3CCCN(C(=O)c4ccccc4OC)C3)n2)cc1OC (stereo not given) | -16 | -1 | 0 | ? | -1 | 16635*
COc1cc(C2CC(=O)N(CC(=O)NCc3ccco3)c3ccccc3S2)cc(OC)c1OC (stereo not given) | 0 | 0 | -2 | -1 | -1 | 24105*
CCCC(Oc1ccc(Br)cc1)c1nc2c3cc(OC)c(OC)cc3nc(=S)n2[nH]1 (stereo not given) | 1 | -1 | -2 | 1 | 2 | 2447
OCc1ccccc1-c1nc(NCc2ccccc2)nc2ccsc12 | . | -3 | 0 | 0 | 0 | 2957
Nc1nnc(-c2ccccc2)s1 | 2 | 3 | -2 | -2 | -2 | 23348*
COc1ccccc1-n1c(SCC(=O)N2CCOCC2)nc(O)cc1=O | 6 | -1 | -4 | -1 | -2 | 6167
CCCc1nc(SCC(N)=O)[nH]c(=O)c1CC | -7 | 0 | 0 | 2 | -5 | 22995*
O=C1N=C2N(CCN3CCCCC3)c3ccccc3N2/C1=C\c1ccc([N+](=O)[O-])s1 | . | 2 | -20 | 0 | -12 | 5952
Cc1ccc(C(=O)C(OC(=O)CNC(=O)c2ccc(Cl)cc2)c2ccccc2)cc1 (stereo not given) | 11 | i | 5 | ? | 0 | 21549*
COCCNc1nc(C(C)(C)C)nc2c1nnn2Cc1ccccc1Cl | 3 | i | -12 | -2 | -1 | 12170
SMILES | BJeLR lethal | BH1578 lux ind | BoNT F protease | BoNT A protease | Anthrax LF inh2 | Autofluor counter
CCOC(=O)C1(S(=O)(=O)c2ccc(Cl)cc2)CCN(Cc2ccc(C)cc2)CC1 | -1 | i | -4 | 0 | -9 | 20535*
c1ccc(Nc2c3c(nc4ncnn24)CCC3)cc1 | 0 | 2 | 4 | 0 | 3 | 10506
NC(=S)Nc1cccc2cc3ccccc3cc12 | 4 | . | -21 | 3 | 5 | ?
CCCS(=O)(=O)NC(=O)C1(C)CCCN(C(=O)c2cc3ccccc3s2)C1 (stereo not given) | . | 1 | 8 | 0 | -8 | 3524
CN(C)CCN1C(=O)C(O)=C(C(=O)c2cc3ccccc3o2)C1c1cccc(Br)c1 (stereo not given) | 0 | i | -6 | ? | -3 | 22182*
O=C(c1ccc(N2CCCCC2)c([N+](=O)[O-])c1)N1CCOCC1 | -5 | i | 1 | 0 | -3 | 16276*
Cc1cc(Nc2ccc(N(C)C)cc2)n2ncnc2n1 | -4 | i | -27 | -9 | -11 | 3252
CCOc1cc(S(=O)(=O)N2CCCC2)ccc1Cl | -10 | i | -25 | -3 | -7 | 7807
OC(c1ccccc1)c1nc(-c2cncnc2)cs1 (stereo not given) | . | 0 | -2 | 0 | -1 | 3405
Cc1ccnc(SCC(=O)N2CCN(c3ccccc3)CC2)n1 | -8 | i | 3 | 2 | -6 | 21477*
Cc1cccc(NC(=O)c2ccc(N3CCOCC3)c([N+](=O)[O-])c2)n1 | -1 | -1 | -4 | -1 | -3 | 4370
COc1cc(Nc2ccn3nc(-c4ccccc4Cl)cc3n2)cc(OC)c1OC | . | -1 | -1 | 0 | -3 | 3550
CCOC(=O)CNc1c(-c2ccc(O)cc2)nc2ccccn12 | 0 | -1 | 1 | 1 | -2 | 23116*
COc1cccc(C(=O)CN(C(=O)c2ccc(Cl)c(Cl)c2)N2C(=O)C3CCCCC3C2=O)c1 (stereo not given) | 3 | -1 | -3 | -2 | -3 | 17192*
CC(C)=CC(=O)Nc1ccccc1Br | 0 | -1 | -5 | -4 | -4 | 17220*
Cc1[nH]c2ccccc2c(=O)c1CN1CCCCCC1 | -9 | -1 | 1 | -2 | 7 | 3388
Cc1ccn(CCSCC(=O)O)n1 | -1 | 0 | 2 | ? | -3 | 22249*
CCCn1c(N)c(Sc2ccc([N+](=O)[O-])cc2)c(=O)n(CCC)c1=O | 2 | i | -7 | -1 | -1 | 2509
CC1(C)CC(=O)C2=C(C1)OC(N)=C(C#N)C21C(=O)N2CCCc3cccc1c32 (stereo not given) | -15 | 0 | 1 | 1 | -5 | 16191*
CC(C)N(Cc1ccccc1)S(=O)(=O)c1ccc(-n2cccn2)cc1 | . | i | -9 | 0 | -2 | 4072
O=Nc1c(O)n(Cc2cccc(Cl)c2)c2ccccc12 | -2 | 30* | -17 | 0 | 2 | 9501
